Most compounds without a hit are left out; they make up all but 2.4% or so of the library.
D2 antag – D2 dopamine receptor (human) antagonism. P14416. hit rate 2% among 340,000. AID 485344. HEK293 TREx D2 cells, calcium flux, dopamine EC80. inhibition, % at 10 µM; in the data active = inhibition above about 30%; inactive = below that, where a call was filed
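Tetracycline-induced HEK293 T-REx cells expressing D2 force-coupled to calcium signalling were dye-loaded, exposed to compound for 180 s, then challenged with an EC80 of dopamine; calcium flux was followed kinetically for a further 180 s.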
D2 PAM-1 – positively modulates the human D2 dopamine receptor allosterically; potentiation, % at 10 µM; AID 485347; P14416; hit rate 0.34% among 340,000; HEK293 T-REx D2, calcium flux, EC20 dopamine potentiation;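 active = potentiation over 3 SD above the plate norm, cut at about 30% in these data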
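Tetracycline-induced HEK293 T-REx cells force-coupled to calcium signalling expressed D2; compounds were pin-added after a 10 s baseline, read kinetically 180 s, then an EC20 dopamine challenge followed with a further 180 s calcium read.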
D2 ag-1 – agonists of human D2 dopamine receptor (beta-arrestin); P14416; DiscoveRx PathHunter D2 beta-arrestin, luminescence, 90 min; 100% = 57 uM dopamine signal; activation, % (concentration not given with the values); hit rate 0.084% among 360,000; AID 624465; in the data active = activation above about 40%; inconclusive = between about 15% and that limit
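Agonist mode: compounds alone added to overnight-plated D2 PathHunter cells for 90 min at 37 C, with 57 uM final dopamine (EC100) defining full response. Beta-arrestin recruitment detected by chemiluminescent reagent, read after 1 h at ambient temperature.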
D2 ag-2 – D2 dopamine receptor (human) agonism. activation, % at 2 µM. P14416. hit rate 0.53% among 340,000. HEK293 T-REx D2 cells, calcium flux agonist mode;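 active = activation over 3 SD above normal in the single-dose calcium agonist read, cut at about 30% in these data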
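Tetracycline-induced HEK293 T-REx cells with force-coupled D2 receptor, plated overnight at 30 C, loaded with no-wash calcium dye. After a 10 s baseline, compound was pin-added and calcium flux read kinetically for 180 s; calcium rises flagged agonists.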
D2 PAM-2 – positive allosteric modulators of human D2 dopamine receptor; hit rate 0.23% among 360,000; DiscoveRx D2 beta-arrestin cells, luminescence, 90 min; 100% = 57 uM dopamine signal; P14416; AID 624464; potentiation, % (concentration not given with the values); in the data active = potentiation above about 50%; inconclusive = mostly about 30% to 49%
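PathHunter D2 cells, attached overnight at 37 deg C, received compound in DMSO plus dopamine at EC20 (50 nM final) for 90 min at 37 deg C. Beta-arrestin recruitment was read as luminescence after 1 h with detection reagent at ambient temperature.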
D3 ag – D3 receptor agonism confirmed, beta-arrestin readout; hit rate 4% among 2,300; shares compounds with D2 ag-2; DiscoveRx D3 beta-arrestin cells, luminescence, 90 min; Potency, µM (doses to about 76.9 µM), most hits filed as activators; AID 720506; also: nearly all actives have a fitted effect of over 70% in size
Target sequence (P35462 whole entry, looked up): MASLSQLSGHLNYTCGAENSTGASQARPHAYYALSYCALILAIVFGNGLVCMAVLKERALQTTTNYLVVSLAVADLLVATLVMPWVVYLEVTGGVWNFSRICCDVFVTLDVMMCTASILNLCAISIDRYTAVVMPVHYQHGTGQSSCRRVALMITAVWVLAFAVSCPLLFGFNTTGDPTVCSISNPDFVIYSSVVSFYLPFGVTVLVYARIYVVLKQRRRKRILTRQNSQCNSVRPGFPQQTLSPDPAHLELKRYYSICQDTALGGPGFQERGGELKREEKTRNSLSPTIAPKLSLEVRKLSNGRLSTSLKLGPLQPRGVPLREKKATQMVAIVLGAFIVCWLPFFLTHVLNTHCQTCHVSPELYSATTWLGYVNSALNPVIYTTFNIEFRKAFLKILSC
D2 ag-3 – counter-screen for D3 agonists: human D2 dopamine receptor agonism; DiscoveRx PathHunter D2 beta-arrestin, luminescence, 90 min; response scale: percent relative to full dopamine signal; hit rate 5.9% among 2,300; Potency, µM (series often up to 76.9 µM), hits mostly activators; AID 720507; shares compounds with D2 ag-2; also: nearly all actives have a fitted effect of over 70% in size
A number is an active result; – = inactive; ? = inconclusive; · = no result shown; ! = not active in a repeat. Unless noted, calls follow the shape of the dose curve; as a rule, active = well fitted activation curve with a large enough effect; inconclusive = small, poorly fitted or top-dose-only effect; inactive = flat fitted curve, though single readings scatter.

SMILES	D2 antag	D2 PAM-1	D2 ag-1	D2 ag-2	D2 PAM-2	D3 ag	D2 ag-3
CCCNC(=O)C(=O)Nc1ccc(N(C)C)cc1	–	–	–	–	–	·	·
COC(=O)c1ccc(CN2CCC(CO)(CCOc3ccccc3)CC2)cc1	·	–	–	·	–	·	·
Cn1c(CN2CCOCC2)c(C#N)c2ccccc21	–	–	–	–	–	·	·
O=C(CN1C(=O)COc2ccccc21)NCCCN1CCN(c2ccccc2F)CC1	77.6	–	–	56.1	–	–	–
O=C(NCCS(=O)(=O)N1CCN(c2ccccc2)CC1)C1CC(=O)N(c2ccccc2)C1 (stereo unspecified)	–	–	–	–	–	–	–
O=C(COc1ccccc1)Nc1nnc(S(=O)(=O)N2CCCCCC2)s1	–	–	–	50!	–	–	–
COc1ccc(CN2CCN(c3ccccn3)CC2)c(OC)c1C	·	·	–	·	–	–	?
COc1ccccc1-c1nnc(C2CCN(S(=O)(=O)c3ccccc3)CC2)o1	·	–	·	–	·	·	·
Cc1ccc(C)n1-c1nnc(N2CCCC(C(=O)Nc3ccc(C(C)C)cc3)C2)s1 (stereo unspecified)	·	–	·	–	·	·	·
O=C(CN1CCC2(CC1)OCCO2)c1ccc2cc[nH]c2c1	–	–	–	–	–	·	·
O=C(CSc1nnc(-c2ccccc2)n1-c1ccc(Cl)cc1)N/N=C/c1ccccc1C(=O)O	–	–	–	–	–	·	·
Cc1ccc2oc3c(c(=O)c2c1)C(c1ccc(O)cc1)N(c1nc(C)c(C)s1)C3=O (stereo unspecified)	·	–	·	–	·	·	·
CC(C)C(C(=O)Nc1ccc(N2CCOCC2)cc1)N1C(=O)c2ccccc2C1=O (stereo unspecified)	–	–	–	–	–	–	–
Cc1c(C(=O)NCCN2C(=O)S/C(=C\c3cccnc3)C2=O)cccc1[N+](=O)[O-]	–	–	–	–	–	·	·
COCCNc1nc(NCC2CCCCC2)c2sc(-c3ccccc3)cc2n1	·	·	?	·	–	·	·
O=C1CC(c2ccccc2)NN1 (stereo unspecified)	–	–	–	–	–	–	–
Cc1ccc(-n2c3c(cc(-c4nc(-c5ccc(Cl)cc5)cs4)c2=O)C(=O)CC(C)(C)C3)cc1C	·	–	·	–	·	·	·
c1cnc(N2CCN(Cc3c[nH]c4ccccc34)CC2)nc1	83.4	–	?	86.2	?	–	?
Cc1ccc(C)c(NC(=S)N2CCN(c3ccccn3)CC2)c1	–	–	–	–	–	–	–
O=C(Nc1ccccc1)c1nc[nH]c1C(=O)NCc1ccccc1	–	–	–	–	–	–	–
O=C(/C=C/c1ccc(F)cc1)NC(=S)N1CCN(c2ccccn2)CC1	–	–	–	35	–	–	–
CCSc1nc(CC)c2c(c1C#N)CCCC2	–	–	–	56	–	–	–
O=c1[nH]cnc2sc3c(c12)CN(Cc1ccccc1)CC3	73.8	–	?	77.9	–	–	–
Cc1cccc(C(=O)NCC(=O)N2CC=C(c3ccccc3)CC2)c1	–	–	–	–	–	–	–
CC(C)(C)OC(=O)N1CCC(NC(=O)c2[nH]cnc2C(=O)Nc2ccc(Cl)cc2)CC1	–	–	–	–	–	–	–
SMILES	D2 antag	D2 PAM-1	D2 ag-1	D2 ag-2	D2 PAM-2	D3 ag	D2 ag-3
CC1CCCC(NC(=O)C2COc3ccccc3O2)C1C (stereo unspecified)	–	–	–	–	–	–	–
O=C(NCC(=O)N1CCN(C(=O)c2ccccc2)CC1)c1ccccc1	–	–	–	–	–	·	·
O=C(NCCNS(=O)(=O)c1ccccc1)c1ccc([N+](=O)[O-])cc1	–	–	–	58	–	–	–
CC(C)(C)c1ccc(NC(=O)Cn2cnc3cc([N+](=O)[O-])ccc3c2=O)cc1	–	–	?	–	–	·	·
CCOc1ccc(CNC(=O)c2cc3c(s2)-c2ccccc2OC3)cc1	·	–	·	·	·	·	·
CCCS(=O)(=O)N1CCC(C(=O)NC2CCCCC2C)CC1 (stereo unspecified)	–	–	–	–	–	–	–
CS(=O)(=O)N(CCCC(=O)N1CCCCCC1)c1cccc(Cl)c1	–	–	–	–	–	–	–
CCCCCCCCC(NC(=O)c1ccc(C#N)cc1)C(=O)NCCC (stereo unspecified)	–	–	–	–	–	–	–
CCSc1nnc2c(n1)OC(c1ccc(C)s1)Nc1ccccc1-2 (stereo unspecified)	·	–	·	–	·	·	·
CC(C)CCNC(=O)C1CCN(C(=O)c2cc3sccc3n2Cc2ccc(Cl)cc2)CC1	·	–	·	–	·	·	·
CCOc1cc(-c2ccc(OC(=O)c3ccc(Cl)cc3)c(OC)c2)cc(=O)c2c(C)oc(C)c12	·	–	·	–	·	·	·
CCCCN(C)C(=O)C1CCN(CCCc2ccccc2)CC1	–	–	–	–	–	–	–
CCOC(=O)c1cnc(NCc2ccccc2OC)c2ccccc12	·	–	·	·	·	·	·
C=C(C)CN1C(=O)C(=O)N(CC(=C)C)C1=O	–	–	–	90.0	–	–	–
CCOC(=O)C1CCN(Cc2cccc(OC)c2)CC1	44	–	?	76	–	–	–
O=C(Nc1ccccc1C(F)(F)F)C(O)(c1ccccc1)C1CCCCC1 (stereo unspecified)	–	–	–	–	–	–	–
O=C(NCCCN1CCN(c2ccccc2F)CC1)C1CC(=O)N(C2CCCC2)C1 (stereo unspecified)	84.1	–	–	77.6	–	?	?
CC(C(=O)Nc1ccc([N+](=O)[O-])cc1)N1CCN(C/C=C/c2ccccc2)CC1 (stereo unspecified)	53	–	–	67	–	?	?
Cc1c(C)n(C)c2ccc(C(=O)N3CCN(c4ccccc4)CC3)cc12	·	–	–	–	–	·	·
CCCNC(=O)C(Cc1ccc(I)cc1)NC(=O)c1ccc(C#N)cc1 (stereo unspecified)	–	–	–	–	–	–	–
O=C(Cn1cnc2ccccc2c1=O)NCC(=O)N1CCN(Cc2ccc3c(c2)OCO3)CC1	–	–	–	47.7	–	–	–
CN(C)CC(C)(C)CNC(=O)C1CCN(CCCc2ccccc2)CC1	31.3	–	?	48.0	–	–	–

Source: PubChem BioAssay (National Center for Advancing Translational Sciences (NCATS))
